KinaseGlo FLuc: Kinase-Glo luciferase inhibition (counter-screen). Q27757. Kinase-Glo luciferase, ATP luminescence, 8 min. Potency, µM (doses to about 38.3 µM), inactives show top-dose activity change, negative = inhibition, usual class: inhibitors. hit rate 0.28% among 200,000; active = well fitted inhibition curve with a large enough effect; inconclusive = small, poorly fitted or top-dose-only effect; also: potency is read from the fitted curve at half-maximal effect; nearly all actives have a fitted effect of over 60% in size
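Compounds were added to a substrate mix at pH 7.2 (50 mM imidazole, 10 uM ATP, within the enzyme's linear range), followed by Kinase-Glo detection reagent; luminescence was measured after 8 minutes at ambient temperature.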
KCNH2 3.1 inh: blocks the human KCNH2 3.1 channel isoform. U2OS KCNH2 3.1, thallium flux FluxOr; hits give low values. activity change, % (tested at about 1.8 µM). hit rate 0.95% among 340,000;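 active = maximum activity change below -70%; inconclusive = maximum activity change from -70% to -50%; inactive = maximum activity change above -50%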;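 also: thallium influx rate constant from kinetic fluorescence after stimulation buffer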
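We transduce U2OS cells with the mutant 3.1 virus, culture them overnight, load FluxOr with Red40 quencher for 45 min, then add stimulation buffer and read kinetically for 2 min to derive a normalized rate constant.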
KCNH2 WT inh: inhibitors of human wildtype KCNH2 potassium channel; activity change, % at 1.84 µM; U2OS, BacMam KCNH2, thallium flux FluxOr; hits give low values; hit rate 0.37% among 340,000;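 active = maximum activity change below -70%; inconclusive = maximum activity change between -70% and -50%; inactive = maximum activity change above -50%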
Target sequence (Q12809 whole entry, looked up): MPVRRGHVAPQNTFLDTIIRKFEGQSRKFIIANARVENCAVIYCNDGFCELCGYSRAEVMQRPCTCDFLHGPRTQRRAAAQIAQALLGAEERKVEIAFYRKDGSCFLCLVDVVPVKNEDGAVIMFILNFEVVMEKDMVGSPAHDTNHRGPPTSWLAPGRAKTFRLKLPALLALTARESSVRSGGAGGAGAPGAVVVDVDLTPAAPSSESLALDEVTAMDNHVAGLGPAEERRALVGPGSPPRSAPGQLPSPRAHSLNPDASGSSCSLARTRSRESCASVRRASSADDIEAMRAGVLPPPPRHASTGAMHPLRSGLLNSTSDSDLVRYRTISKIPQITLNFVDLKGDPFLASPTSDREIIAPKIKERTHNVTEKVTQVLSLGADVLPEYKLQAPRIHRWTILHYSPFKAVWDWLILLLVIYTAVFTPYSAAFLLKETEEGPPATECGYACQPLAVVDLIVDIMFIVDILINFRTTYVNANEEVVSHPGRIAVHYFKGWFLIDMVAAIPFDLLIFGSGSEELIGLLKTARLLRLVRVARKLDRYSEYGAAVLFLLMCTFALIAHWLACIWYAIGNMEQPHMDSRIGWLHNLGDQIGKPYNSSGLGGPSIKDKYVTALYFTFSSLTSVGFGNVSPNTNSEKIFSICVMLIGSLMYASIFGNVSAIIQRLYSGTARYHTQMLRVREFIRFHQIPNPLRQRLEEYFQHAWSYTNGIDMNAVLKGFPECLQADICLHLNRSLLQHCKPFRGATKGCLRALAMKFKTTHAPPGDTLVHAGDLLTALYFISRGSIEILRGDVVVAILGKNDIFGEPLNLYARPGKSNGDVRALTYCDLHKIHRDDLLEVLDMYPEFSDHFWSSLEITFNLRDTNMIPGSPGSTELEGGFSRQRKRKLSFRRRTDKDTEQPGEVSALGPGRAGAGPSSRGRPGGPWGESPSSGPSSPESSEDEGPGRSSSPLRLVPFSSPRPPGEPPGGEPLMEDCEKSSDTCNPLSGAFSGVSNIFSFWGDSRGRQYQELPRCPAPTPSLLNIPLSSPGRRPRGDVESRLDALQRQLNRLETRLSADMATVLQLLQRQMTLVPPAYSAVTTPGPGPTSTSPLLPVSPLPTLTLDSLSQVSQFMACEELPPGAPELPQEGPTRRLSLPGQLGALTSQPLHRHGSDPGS
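U2OS cells were transduced with wild-type KCNH2 virus (2.03 x 10^8 / mL) for 4 h at room temperature, then cultured overnight at 37 C. Thallium flux was read with FluxOr dye. Rate constants were normalized to DMSO controls.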
* = called active by the depositor; ? = inconclusive; . = no result shown; [ ] = remark or other dose. Sampled rows, rich in hits. Any-hit rate of the full collection: about 1.2%. % is scaled to controls: 0 for no effect and ±100 for the full control effect.

SMILES	KinaseGlo FLuc	KCNH2 3.1 inh	KCNH2 WT inh
CCc1noc(C)c1C(=O)Nc1cc(S(=O)(=O)N(CC)CC)ccc1N1CCOCC1	.	1	6
Cc1ccc(N2CCN(C(=O)c3cn(CC4CCCCC4)nn3)C(C)C2)cc1 (configuration not stated)	.	-71*	-6
O=C(NCc1ccccc1OC(F)(F)F)C1CCC(=O)N(CCCN2CCOCC2)C1 (configuration not stated)	.	-1	-9
COc1ccc([N+](=O)[O-])c(OC)c1C(=O)NC(=O)Nc1nc(C)nc(C)n1	.	4	-18
COC(=O)/C=C/c1ccccc1CN1[C@@H](CC(=O)OC)c2ccccc2S1(=O)=O	.	-10	6
Cc1ccccc1OCCN1CCC(Cc2ccccc2)CC1	3%	0	-9
CC1(C)C[C@@H]2C(=O)CCC3O[C@@]3(C)CCC21 (some centres not stated)	-1%	.	.
O=C(CNC(=S)N(CCCN1CCOCC1)Cc1cccs1)N1CCOCC1	-3%	9	5
CCCCNC(=O)C(c1ccc(OCC(=O)OC)c(C(=O)OC)c1)N(Cc1ccccn1)C(=O)CCCCCN1C(=O)NC(c2ccc(-c3ccccc3)cc2)C(C(=O)OCc2ccccc2)=C1C (configuration not stated)	3%	.	.
O=C(Nc1ccnn1C1CCN(Cc2ccc(OC(F)F)cc2)CC1)C1CCCC1	.	-83*	-102*
CC(=O)Nc1ccc(S(=O)(=O)N2CCN(c3cc(C)nc4ccccc34)CC2)cc1	-2%	-34	1
Cc1c(NC(=O)c2ccc(S(=O)(=O)N3CCOCC3)cc2)cccc1[N+](=O)[O-]	.	10	-10
CSCCC(NS(=O)(=O)c1ccccc1F)C(=O)Nc1cccc(C)n1 (configuration not stated)	.	.	6
CC(=O)N(CCC1(c2ccc(C)cc2)CCOC(C(C)C)C1)Cc1ccco1 (configuration not stated)	.	0	-3
COC(=O)c1c(NC(=O)/C=C/c2ccc3c(c2)OCO3)sc(C)c1C	-1%	-5	-72*
O=C(NCc1nnc2c(C(F)(F)F)cc(Cl)cn12)c1cccnc1	.	0	33
Cn1cc(CNCCCn2ncc3ccccc32)c(-c2ccccc2F)n1	3%	-97*	14
O=[N+]([O-])c1cc(S(=O)(=O)Nc2ccccc2)ccc1-n1nnc2ccccc21	-1%	-183*	-210*
Cc1ccc(S(=O)(=O)NCCC(=O)Nc2cc(S(=O)(=O)N(C)C)ccc2C)cc1C	.	9	2
Cc1ccc(CN2C3CCCC2CC(NC(=O)c2ccc(F)cc2)C3)cc1 (configuration not stated)	.	-80*	?
COc1ccc2c(c1)C=C(CN1CCC(CO)(CCc3ccccc3)CC1)CO2	1%	-88*	-11
CCC(C)NC(=O)c1ccc(N2CC3CC(C2)c2cccc(=O)n2C3)c(NC(=O)c2c(F)cccc2F)c1 (configuration not stated)	.	4	1
Cc1cc2oc(=O)cc(CN3CCN(C/C=C/c4ccccc4)CC3)c2cc1O	-5%	.	.
COc1cccc(CN2CC(C(=O)NCCCc3ccc(C)cc3)CCC2=O)c1 (configuration not stated)	.	-86*	7
Cc1ccccc1OCCn1cc(/C=C(\C#N)C(=O)NCc2ccco2)c2ccccc21	1%	-77*	-15
SMILES	KinaseGlo FLuc	KCNH2 3.1 inh	KCNH2 WT inh
COc1ccc(OCC(=O)NNC(=S)NC(=O)C2CC2)cc1	.	-12	-12
COc1ccc(CCN2CCCC(CN(C)C(=O)c3ccoc3C)C2)cc1 (configuration not stated)	.	.	15
CC1CC(C)CN(C(=O)CSc2nnc3ccccn23)C1 (configuration not stated)	.	-23	15
Cc1ccc(S(=O)(=O)N2CCN(C(=O)CCC(=O)Nc3ccc(F)cc3F)CC2)cc1	.	6	7
N/C(Cc1ccc([N+](=O)[O-])cc1)=N\OC(=O)C(c1ccccc1)c1ccccc1	.	-82*	3
Cc1nc(C)c(-c2ccc(SCc3ccc(Cl)cc3)nn2)s1	.	3	2
O=C(/C=C/Nc1ccccc1O)c1ccco1	.	5	-8
CN1CCN(c2ccc(Cl)cc2NC(=O)/C=C/c2cccc(F)c2)CC1	-3%	-70*	?
CCOC(=O)c1c(CSC(=N)N)n(-c2ccc(Br)cc2)c2cc(Br)c(OC(C)=O)cc12	0%	-11	-1
COc1ccc([C@H]2C[C@H](n3cc(C4CC4)nn3)[C@@H](O)CN2CC2CCCCC2)cc1	.	-84*	1
CC(=O)c1ccc(NC(=O)C(NC(=O)c2ccccc2)=C(C)C)cc1	0%	-4	-8
CN(C(=O)COC(=O)CCc1c[nH]c2ccccc12)C(c1ccccc1)c1ccccc1	4%	-80*	-5
C=C1CCN([C@@H](Cc2ccccc2)C(=O)NCc2ccccc2)S(=O)(=O)c2ccccc21	.	-11	3
CC(C)(C)c1ccc(C(=O)NCCN2CCOCC2)cc1	.	2	11
Cn1c(=O)[nH]c(N)c(Br)c1=O	.	0	3
O=C(NCCCn1ccnc1)/C(=C/c1ccc(Cl)cc1)NC(=O)c1ccccc1	.	-105*	-129*
CC1=C(C(N)=O)C(c2ccccn2)n2nc(-c3ccccc3Cl)nc2N1 (configuration not stated)	0%	-170*	-146*
COc1ccc(S(=O)(=O)N2CCN(CC(=O)c3c(N)n(C)c(=O)n(C)c3=O)CC2)cc1OC	.	18	11
Cc1nc(SCC(=O)N2CCCC2=O)c2c(C)c(C)sc2n1	.	10	-90*
N#CC1(NC(=O)COC(=O)c2ccccc2[N+](=O)[O-])CCCCC1	.	16	-4
C=C1CCN([C@@H](Cc2ccccc2)C(=O)NCc2ccc(Cl)cc2)S(=O)(=O)c2ccccc21	.	-70*	-15
CC(=O)c1c(C)[nH]c(C(=O)N2CCN(c3ccc(F)cc3)CC2)c1C	2%	16	11
Cc1nonc1OCCNCCNc1ccc([N+](=O)[O-])cc1Cl	3%	-1	27
Fc1ccc(-n2cc(CNCCc3ccccn3)c(-c3ccccc3Cl)n2)cc1	4%	-115*	-47
CC(=O)Nc1ccc(S(=O)(=O)N2CCc3ccccc3C2)cc1	1%	16	-4
SMILES	KinaseGlo FLuc	KCNH2 3.1 inh	KCNH2 WT inh
C=CCNC(=O)c1ccc(CN(c2ccc(OCC)cc2)S(=O)(=O)c2ccc(C)cc2)cc1	.	-88*	?
Cc1oc(-c2ccc(Cl)cc2)nc1CN1CCC(C(=O)N2CCN(Cc3ccccc3)CC2)CC1	-6%	-37	-2
CCOC(=O)c1c(-c2ccccc2)c[nH]c1C	.	8	1
O=C(O)C(Sc1ccc(Cl)cc1)Sc1ccc(Cl)cc1	-11%[7.66 µM]	.	.
CCN1CCC(NC(=O)Nc2cccc(C(F)(F)F)c2)CC1	2%	-2	16
C[C@@]1(C(=O)O)NCCc2cc(O)c(O)cc21	-6%	.	.

Source: PubChem BioAssay (National Center for Advancing Translational Sciences (NCATS))
